From PubChem
Compounds with a hit are over-represented: about 12% of the library has one in this group of screens.
G9a block = qHTS Assay for Inhibitors of Histone Lysine Methyltransferase G9a | Histone-lysine N-methyltransferase EHMT2 (Homo sapiens), Q96KQ7 | G9a H3K9 monomethylation, AlphaScreen, 2 h | Potency, µM (doses to about 102 µM), inactives show at the top dose activity, negative = inhibition, most hits filed as inhibitors | 350,000 compounds, 8.8% hits | AID 504332, 2011; note: % is set by controls: 0 for no effect and ±100 for the full control effect; nearly all actives have a fitted effect of over 75% in size
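G9a (20 nM) preincubated 15 min RT with compounds, then 500 nM biotinylated H3K9 peptide and 20 uM SAM added; 2 h RT reaction. Monomethyl-H3K9 product detected by AlphaScreen with anti-H3K9me1 antibody, streptavidin donor and anti-rabbit IgG acceptor beads.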
Sfp PPTase inh = qHTS Assay for Inhibitors of Bacillus subtilis Sfp phosphopantetheinyl transferase (PPTase) | 310,000 compounds, 3.5% hits | Biochemical Sfp PPTase activity, qHTS | 4'-phosphopantetheinyl transferase ffp (Bacillus subtilis), Q9F4F7 | Potency, µM, for inactives: largest response in the series, negative = inhibition, usual class: inhibitors;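 note: the enzyme is Sfp with the accession as filed and its product quenches rhodamine fluorescence; 0% = enzyme reaction without inhibitor and -100% = no enzyme wells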
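Compounds were incubated with enzyme (final 15 nM) for 15 min at room temperature before substrate addition started the reaction. Fluorescence at 525 nm excitation, 598 nm emission was recorded immediately and after 30 minutes.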
HP1b chromo inh = HTS for Inhibitors of HP1-beta Chromodomain Interactions with Methylated Histone Tails. AID 540317, 2011. AlphaScreen HP1-beta / biotin-H3K9me3 peptide binding. Potency, µM (top dose mostly 114 µM), for the others: at the highest dose activity change, negative = inhibition, actives largely listed as inhibitors. 390,000 compounds, 0.56% hits. Chromobox protein homolog 1 (Homo sapiens), P83916; note: nearly all actives have a fitted effect of over 70% in size
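HP1-beta protein (50 nM final) preincubated 30 min at room temperature with biotinylated H3(1-18)K9me3 peptide (50 nM) in PBS pH 7.4, 0.01% Tween-20, then compound added for 30 min. AlphaScreen streptavidin donor/nickel chelate acceptor beads (10 ug/mL final), 30 min dark, luminescence read.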
BAZ2B inh = qHTS Assay for Inhibitors of BAZ2B. AlphaScreen BAZ2B-H3K14Ac peptide displacement. Potency, µM (series often up to 114 µM), without a hit: top-dose activity change, negative = inhibition, most hits filed as inhibitors. 360,000 compounds, 4.4% hits; note: % is set by controls: 0 for no effect and ±100 for the full control effect; nearly all actives have a fitted effect of over 60% in size
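Compounds, titrated to a top concentration of 110 uM, were incubated 30 min at room temperature with preformed BAZ2B/acetyl-K14 H3 peptide complex (50 nM each). Proximity signal was measured by AlphaScreen after 20 min with beads.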
JMJD2A Tudor = qHTS Assay for Inhibitors of JMJD2A-Tudor Domain. Lysine-specific demethylase 4A (Homo sapiens), O75164. AlphaScreen JMJD2A-Tudor / H3K4me3 peptide binding. Potency, µM (top dose mostly 114 µM), for inactives: at the top dose activity change, negative = inhibition, hits mostly inhibitors. 390,000 compounds, 4.4% hits; note: % is set by controls: 0 for no effect and ±100 for the full control effect; nearly all actives have a fitted effect of over 50% in size
Target sequence (O75164 whole entry, looked up, the tested form may be a part): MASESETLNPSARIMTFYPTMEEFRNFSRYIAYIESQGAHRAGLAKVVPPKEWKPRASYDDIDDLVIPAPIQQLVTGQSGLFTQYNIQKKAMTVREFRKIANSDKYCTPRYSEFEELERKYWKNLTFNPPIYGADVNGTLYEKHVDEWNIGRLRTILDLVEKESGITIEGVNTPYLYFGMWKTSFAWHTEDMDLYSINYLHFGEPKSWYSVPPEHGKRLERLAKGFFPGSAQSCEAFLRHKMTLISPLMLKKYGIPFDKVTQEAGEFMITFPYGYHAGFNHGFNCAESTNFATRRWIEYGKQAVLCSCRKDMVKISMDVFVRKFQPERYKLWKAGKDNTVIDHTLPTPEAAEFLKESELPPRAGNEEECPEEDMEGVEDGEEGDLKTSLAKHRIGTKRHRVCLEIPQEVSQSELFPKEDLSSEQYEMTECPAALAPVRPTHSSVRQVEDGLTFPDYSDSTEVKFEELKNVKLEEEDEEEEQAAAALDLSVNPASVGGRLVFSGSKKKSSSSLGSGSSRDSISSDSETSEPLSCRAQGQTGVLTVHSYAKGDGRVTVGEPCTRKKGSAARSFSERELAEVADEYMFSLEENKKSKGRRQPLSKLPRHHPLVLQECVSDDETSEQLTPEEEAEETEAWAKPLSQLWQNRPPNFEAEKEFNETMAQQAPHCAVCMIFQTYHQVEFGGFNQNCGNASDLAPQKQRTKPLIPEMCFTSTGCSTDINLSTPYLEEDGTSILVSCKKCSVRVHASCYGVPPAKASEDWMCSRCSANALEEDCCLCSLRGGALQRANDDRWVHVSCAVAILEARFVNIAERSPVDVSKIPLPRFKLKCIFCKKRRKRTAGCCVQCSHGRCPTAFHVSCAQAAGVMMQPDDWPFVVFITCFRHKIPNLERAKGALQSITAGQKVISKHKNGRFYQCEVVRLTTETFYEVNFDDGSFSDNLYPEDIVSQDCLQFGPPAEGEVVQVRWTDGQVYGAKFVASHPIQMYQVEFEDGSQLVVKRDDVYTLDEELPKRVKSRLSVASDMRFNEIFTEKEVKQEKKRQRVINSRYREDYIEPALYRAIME
* marks the source's active call; other numbers are inactive results; ? = inconclusive; · = no result given; ! = a repeat was not active; [ ] = dose if it differs, or a comment. Calls come from the whole dose curve; as a rule, active = well fitted curve in the direction sought with a large enough effect; inconclusive = small, poorly fitted or top-dose-only effect, or another doubt; inactive = no such curve, though single readings can be large; an effect the other way counts as inactive or inconclusive. Potency is the fitted concentration of half-maximal effect.

SMILES | G9a block | Sfp PPTase inh | HP1b chromo inh | BAZ2B inh | JMJD2A Tudor
Cc1c(NC(=O)/C(C#N)=C/c2ccc(-c3ccc(Cl)cc3)o2)c(=O)n(-c2ccccc2)n1C | 20µM* | ? | -16% | 50µM* | ?
CS(=O)(=O)Nc1ccc([N+](=O)[O-])cc1Oc1ccccc1 | 32µM*! | 56µM*! | 43% | -26% | -16%
COc1ccc(C2/C=C\CN(C(=O)C3CCCCC3)C(Cc3ccccc3)C(=O)N2Cc2ccc(F)cc2)cc1 (configuration not stated) | · | 3% | -10% | · | -24%
CCCCOc1cccc(C(=O)NC(=S)Nc2cccnc2)c1 | ? | -3% | -12% | -37% | -23%
COc1ccc(C(=O)N2CCC3(CCCN(Cc4nccs4)C3)CC2)cc1 | 1%[12.7 µM] | 1% | · | · | ·
CCC(=O)Nc1ccc(S(=O)(=O)Nc2ncccn2)cc1 | -31% | -2% | 35% | -5% | -7%
NC(=O)c1nsc(C(=O)N(Cc2cccnc2)C(C(=O)NCc2ccc(F)cc2)c2ccc(F)cc2)c1N (configuration not stated) | -5%[59 µM] | 10% | 18% | 3% | -13%
N#Cc1c(/N=C/c2ccco2)sc2c1CCCCC2 | ? | 0% | ? | 35µM* | -19%
CCc1n[nH]c(=S)n1/N=C/c1ccc2c(c1)OCO2 | · | -8% | 9% | -4% | 4.5µM*
Cc1ccc(-n2c(Cc3cccn3C)nnc2SCC(=O)Nc2nnc(C)s2)cc1 | -7%[2.33 µM] | 6% | -7% | -30% | -33%
O=C(/C=C/c1c(F)cccc1Cl)NCCCN1CCOCC1 | · | 8% | 23% | -8% | -11%
CC(C)CCNC(=O)CN1C(=O)COc2ccc(S(=O)(=O)N3CCOCC3)cc21 | 2%[59 µM] | · | 24% | -4% | 5%
COCCn1c(CN2CCc3ccccc3C2)nc2c1c(=O)n(C)c(=O)n2C | · | 9% | 33% | -5% | -2%
CN(C)S(=O)(=O)c1ccc(S(=O)(=O)N(CC(=O)Nc2ccccc2)Cc2ccco2)cc1 | -33% | 1% | 30% | -23% | -9%
Cc1cc(C)nc(N/N=C2/CCSc3ccc(F)cc32)n1 | 35µM* | 15% | 30% | -18% | -40%
Cc1ccc(NC(=O)CSCC(=O)Nc2cccc(S(=O)(=O)N3CCCCCC3)c2)cc1 | 7%[12.7 µM] | · | 23% | -7% | -28%
O=C(OCCCCN1C(=O)c2ccccc2C1=O)c1n[nH]c2ccccc12 | 50µM* | -21% | 8% | 4% | ?
CCN1CCN(c2ccc(S(=O)(=O)N3CCCCC3)cc2NC(=O)/C=C/c2ccc(OC)c(OC)c2)CC1 | 22µM* | · | -6% | ? | -35%
CC(C(=O)NCCCn1ccnc1)(c1ccccc1)c1ccccc1 | -7%[59 µM] | 15% | 39% | ? | -12%
Cc1nc2nc(C)n(CCN3CCOCC3)c(=O)c2c(-c2cccc([N+](=O)[O-])c2)c1C(=O)CCCCCCCCCCN1CCC(c2ccccc2)(c2ccccc2)CC1 | · | · | 40µM* | · | 25µM*
O=C(CSc1nc2[nH]ncc2c(=O)[nH]1)Nc1cccc(Cl)c1 | ? | · | 37% | -20% | -1%
CCC1CCCCN1CCCNC(=O)c1ccc(CS(=O)(=O)c2ccccc2C)o1 (configuration not stated) | -4% | 20% | 24% | 0% | -20%
COc1cccc(NC(=O)Cn2c(=O)n(CCC(=O)NCc3ccccc3OC)c(=O)c3ccccc32)c1 | -8%[59 µM] | · | 7% | -33% | -11%
Cc1ccc(S(=O)(=O)N2CCC(C(=O)OCC(=O)N(C)C3CCCCC3)CC2)cc1C | 14%[0.501 µM] | · | 18% | 4% | -7%
COCCNCCCOc1ccc(Cl)cc1Br | 11µM* | -7% | ? | 50µM* | 7.9µM*
SMILES | G9a block | Sfp PPTase inh | HP1b chromo inh | BAZ2B inh | JMJD2A Tudor
Cc1ccc(S(=O)(=O)/N=C2/C=C(C3C(=O)CC(C)(C)CC3=O)C(=O)c3ccccc32)cc1 | 8.9µM* | ? | -36% | ? | ?
COc1cc(N2CCCC2)c(OC)cc1/C=C1/NC(=S)NC1=O | 22µM* | -23% | -28% | ? | -34%
CCc1n[nH]c(=S)n1/N=C/c1c(O)ccc2ccccc12 | ? | -14% | 37% | -24% | 14µM*
CC#CCN1c2ccccc2[C@]23C[C@@H](C(=O)OC)N(S(=O)(=O)c4ccc(C(F)(F)F)cc4)C2=NC(C(=O)OC)=C(C(=O)OC)[C@H]13 | · | 11% | · | · | ·
CC1CCC(C(C)C)C(OC(=O)COC(=O)c2cc(O)ccc2N)C1 (configuration not stated) | 10µM* | -3% | 16% | ? | ?
O=C(NCc1ccccn1)C1CCC(=O)N1C1CCCC1 (configuration not stated) | · | · | 20% | · | 79µM*
O=C(CCl)NC1CCCc2ccccc21 (configuration not stated) | 6% | 5% | -11% | 4% | 50µM*
CCOC(=O)c1c(NC(=O)c2cc(-c3ccc(Br)cc3)on2)sc(C)c1C | 2.8µM* | · | -10% | 3% | -19%
CC(C)c1ccc(OCC(O)CN2CCN(c3ccc(F)cc3)CC2)cc1 (configuration not stated) | 10µM* | · | 10% | -18% | 79µM*
CN(C)c1ccc(CNC(=O)C2CCN(S(=O)(=O)c3ccc4c(ccn4C)c3)CC2)cc1 | ? | · | 10%[57 µM] | ? | ?
CCN(C(=O)C(NS(=O)(=O)c1cccc2nsnc12)c1ccccc1)c1ccccc1 (configuration not stated) | 2.8µM* | · | 5% | · | ?
CCC(=O)Oc1c(Sc2ccc(C)cc2)c(C)nn1-c1ccccc1 | 10µM* | · | 49% | 10% | -13%
Cc1cc(NC(=S)Nc2cccnc2)ccc1Br | 40µM* | -15% | 21% | -3% | -21%
Cc1noc(Cn2c(=O)c3cc4c(cc3n(CC(=O)Nc3ccc(C(C)C)cc3)c2=O)OCO4)n1 | -23%[59 µM] | · | 5% | -8% | -19%
O=C(NC(=S)NC1CCCc2ccccc21)c1ccc(F)cc1 (configuration not stated) | -22% | -5% | -12% | ? | 79µM*
Cc1ccc(NC(=O)c2cc(N3C(=O)C4CC=CCC4C3=O)ccc2N2CCOCC2)cc1Cl (configuration not stated) | -1%[59 µM] | 6% | 9% | -1% | -20%
COc1ccc2cc(CNc3ccc(C)cc3)c(=O)n(CC(=O)Nc3cccc(C(F)(F)F)c3)c2c1 | 9%[59 µM] | · | 29% | -10% | -17%
O=[S+]([O-])(c1ccc(-c2ccccc2)cc1)N1CCN([S+](=O)([O-])c2ccc3c(c2)OCCO3)CC1 | · | · | · | · | -14%
CCn1nc(C(=O)OCC(=O)NC(C)C)c2ccccc2c1=O | -4% | 6% | -11% | -4% | ?
